According to PubChem BioAssay (Tox21):
Records with an inconclusive call do not appear. Activity calls are given as the source filed them. The call rests on the fitted dose curve; in most records, active means well fitted curve in the direction sought with a large enough effect in the repeat runs; inconclusive means weak or mixed curves; inactive means no such curve, though single readings can be large; an effect the other way counts as inactive or inconclusive.

Assays:
[1] = qHTS RealTime-Glo MT Cell Viability Assay in HEK293 cells - 16 hour (AID 1224872); further: nearly all actives have a fitted effect of over 50% in size; further: potency means the concentration at half of the fitted maximal effect
How it was run: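 Assay medium contained NanoLuc luciferase plus cell-permeant prosubstrate, added with HEK293 cells at 600 cells/well. After 5 h at 37 C/5% CO2 compounds were added; plates stayed at 37 C for 40 h with serial luminescence reads.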

[2] = qHTS RealTime-Glo MT Cell Viability Assay in HepG2 cells - 8 hour (AID 1224873); further: nearly all actives have a fitted effect of over 55% in size
How it was run: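 HepG2 cells (600/well) mixed with RealTime-Glo MT reagent, settled 5 h at 37 C/5% CO2 before compound addition. Nonlytic NanoLuc luminescence from viable-cell prosubstrate reduction read repeatedly during 40 h treatment at 37 C.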

[3] = A CellTox Green Cytotoxicity Assay to monitor cytotoxicity in HepG2 cells - 16 hour (AID 1224876); further: nearly all actives have a fitted effect of over 45% in size; further: potency means the concentration at half of the fitted maximal effect
How it was run: (§1)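 HepG2 cells, 600/well, preincubated 5 h with CellTox Green dye, then exposed to Tox21 compounds in DMSO at 37 C for up to 40 h. Dead-cell DNA fluorescence read at the indicated time point.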

[4] = qHTS RealTime-Glo MT Cell Viability Assay in HepG2 cells - 32 hour (AID 1224877); further: nearly all actives have a fitted effect of over 55% in size; further: potency means the concentration at half of the fitted maximal effect
How it was run: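 qHTS, HepG2, 600 cells/well, RealTime-Glo (NanoLuc + prosubstrate) added with cells; 5 h preincubation; DMSO compound addition; 37 C; luminescence at 0/8/16/24/32/40 h.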

[5] = A CellTox Green Cytotoxicity Assay to monitor cytotoxicity in HepG2 cells - 24 hour (AID 1224878); further: nearly all actives have a fitted effect of over 45% in size; further: potency means the concentration at half of the fitted maximal effect
How it was run: as §1

[6] = A CellTox Green Cytotoxicity Assay to monitor cytotoxicity in HepG2 cells - 40 hour (AID 1224879); further: nearly all actives have a fitted effect of over 40% in size; further: potency means the concentration at half of the fitted maximal effect
How it was run: as §1

[7] = qHTS RealTime-Glo MT Cell Viability Assay in HEK293 cells - 0 hour (AID 1224880); further: nearly all actives have a fitted effect of over 45% in size; further: potency means the concentration at half of the fitted maximal effect
How it was run: (§2)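 600 cells/well were plated with the nonlytic NanoLuc/prosubstrate reagent, pre-incubated 5 h, then given 23 nL of compound in DMSO. Incubation at 37 C for 40 h, with luminescence from viable-cell-reduced substrate read repeatedly from 0 h.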

[8] = A CellTox Green Cytotoxicity Assay to monitor cytotoxicity in HEK293 cells - 32 hour (AID 1224881); further: nearly all actives have a fitted effect of over 40% in size; further: potency means the concentration at half of the fitted maximal effect
How it was run: (§3)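 HEK293 cells, 600/well, were preincubated 5 hours and then exposed to compounds at 37 C for up to 40 hours. A cell-impermeant cyanine dye staining dead-cell DNA was read by fluorescence at 0, 8, 16, 24, 32 and 40 h time points.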

[9] = qHTS RealTime-Glo MT Cell Viability Assay in HEK293 cells - 40 hour (AID 1224874); conditions: RealTime-Glo luminescence; max response: hits give low values; further: nearly all actives have a fitted effect of over 50% in size; further: potency means the concentration at half of the fitted maximal effect
How it was run: as §2

[10] = A CellTox Green Cytotoxicity Assay to monitor cytotoxicity in HEK293 cells - 24 hour (AID 1224875); further: nearly all actives have a fitted effect of over 45% in size; further: potency means the concentration at half of the fitted maximal effect
How it was run: as §3
On the % scale 0 is the no-effect control and ±100 the full control effect.

CCC(C)c1cc(C(C)(C)C)c(O)c(C(C)(C)C)c1 (stereo unspecified)
inactive: Potency [1] | Potency [2] | Potency [3] | Potency [4] | Potency [5] | Potency [6] | Potency [7]

C/C=C(/C(=C/C)c1ccc(OC(C)=O)cc1)c1ccc(OC(C)=O)cc1
inactive: Potency [1] | Potency [2] | Potency [3] | Potency [4] | Potency [5] | Potency [6] | Potency [7] | Potency [8]

Nc1ccccc1S(=O)(=O)c1ccccc1
inactive: Potency [1] | max response [9] -22.9% | Potency [10] | Potency [3] | Potency [4] | Potency [6] | Potency [7]

CCCn1cnc2c1c(=O)n(CCCCC(C)=O)c(=O)n2C
inactive: Potency [1] | max response [9] -0.107% | Potency [10] | Potency [3] | Potency [4] | Potency [5] | Potency [6] | Potency [7]

CC1CCC(=O)C1=O (stereo unspecified)
inactive: Potency [1] | Potency [2] | Potency [3] | Potency [4] | Potency [5] | Potency [6] | Potency [7] | Potency [8]

CCc1cc(C2=C(C(=O)O)N(c3ccccc3C(F)(F)F)S(=O)(=O)c3ccccc32)cc2c1OCO2
active: Potency [7] 43.1 µM
inactive: Potency [1] | max response [9] -24.9% | Potency [10] | Potency [3] | Potency [4] | Potency [6] | Potency [8]

c1ccc(CNCCNCc2ccccc2)cc1
inactive: Potency [1] | max response [9] 7.91% | Potency [10] | Potency [3] | Potency [4] | Potency [5] | Potency [6] | Potency [7] | Potency [8]

Clc1ccc2c(c1)CCc1cccnc1C2=C1CCNCC1
inactive: Potency [1] | Potency [2] | Potency [10]
active: Potency [4] 26.8 µM | Potency [5] 23.9 µM | Potency [6] 23.9 µM

COc1ccc(C(=O)Nc2nc3ccccc3c(NCc3ccccc3)c2C#N)cc1
inactive: Potency [1] | max response [9] -18.2% | Potency [10] | Potency [3] | Potency [5] | Potency [6] | Potency [7] | Potency [8]

NC(=O)C(c1ccccc1)(c1ccccc1)[C@@H]1CCN(CCc2ccc3c(c2)CCO3)C1
inactive: Potency [2] | Potency [4] | Potency [7]
active: Potency [10] 21.3 µM | Potency [3] 23.9 µM | Potency [5] 21.3 µM | Potency [6] 23.9 µM | Potency [8] 21.3 µM

C=C(C)C(=O)OCC
inactive: Potency [1] | max response [9] 2.67% | Potency [3] | Potency [4] | Potency [5] | Potency [6] | Potency [7]

Cc1nn(C)c(Oc2ccccc2)c1/C=N/OCc1ccc(C(=O)OC(C)(C)C)cc1
active: Potency [9] 0.0062 µM
inactive: Potency [2] | Potency [10] | Potency [3] | Potency [4] | Potency [5] | Potency [6] | Potency [7] | Potency [8]

CCCCCCOC(=O)NC(=N)c1ccc(NCc2nc3cc(C(=O)N(CCC(=O)OCC)c4ccccn4)ccc3n2C)cc1
inactive: Potency [10] | Potency [3] | Potency [8]
active: Potency [1] 9.52 µM | Potency [9] 10.7 µM | Potency [5] 23.9 µM | Potency [6] 23.9 µM

CCCCC(CC)COC(=O)CCCCCCCCC(=O)OCC(CC)CCCC (stereo unspecified)
inactive: Potency [1] | Potency [3] | Potency [4] | Potency [5] | Potency [6] | Potency [7] | Potency [8]

CC(C)(COC(=O)c1ccccc1)COC(=O)c1ccccc1
inactive: Potency [2] | max response [9] -28.7% | Potency [10] | Potency [3] | Potency [4] | Potency [5] | Potency [6] | Potency [7]

O=C(O)c1ccc(S(=O)(=O)O)cc1C(=O)O
inactive: Potency [2] | Potency [10] | Potency [3] | Potency [4] | Potency [5] | Potency [6] | Potency [7] | Potency [8]

O=C(Nc1ccc(S(=O)(=O)N2CCOCC2)cc1)c1cc(Cl)ccc1NS(=O)(=O)c1ccc(Cl)s1
active: Potency [10] 23.9 µM | Potency [3] 26.8 µM | Potency [7] 10.7 µM | Potency [8] 23.9 µM
inactive: Potency [1] | max response [9] -14.7%

S=C([S-])NCCNC(=S)[S-].[Mn+2]
inactive: Potency [2] | Potency [10] | Potency [3] | Potency [4] | Potency [5] | Potency [6] | Potency [7] | Potency [8]

COc1cc(Cl)ccc1Oc1ccc(Cl)cc1Cl
inactive: Potency [2] | max response [9] -24.6% | Potency [10] | Potency [3] | Potency [4] | Potency [5] | Potency [6] | Potency [8]

Brc1c2ccccc2cc2ccccc12
inactive: Potency [2] | max response [9] -17.1% | Potency [10] | Potency [3] | Potency [4] | Potency [5] | Potency [6] | Potency [7] | Potency [8]

CCN(CC)c1ccc2c(-c3ccccc3C(=O)O)c3ccc(=[N+](CC)CC)cc-3oc2c1
inactive: Potency [7]
active: Potency [1] 34.7 µM | Potency [9] 24.5 µM | Potency [10] 24.5 µM | Potency [3] 24.5 µM | Potency [5] 21.9 µM | Potency [6] 24.5 µM

COc1cc2nc(Cl)nc(N)c2cc1OC
inactive: Potency [2] | Potency [10] | Potency [3] | Potency [4] | Potency [5] | Potency [6] | Potency [7]

CC(C)(C)Cl
inactive: Potency [1] | Potency [3] | Potency [4] | Potency [5] | Potency [6] | Potency [8]

CCC(Cl)CCC(Cl)C(Cl)CC(Cl)C(Cl)C(Cl)CCl (stereo unspecified)
inactive: Potency [1] | max response [9] 0.988% | Potency [3] | Potency [4] | Potency [5] | Potency [6] | Potency [7] | Potency [8]

CCc1c(C(=O)NN2CCCCC2)nn(-c2ccc(Cl)cc2Cl)c1-c1ccc(Br)cc1
inactive: Potency [1] | Potency [3] | Potency [6] | Potency [7]
